In patent US20210230599, “STEM-LOOP COMPOSITIONS AND METHODS FOR INHIBITING INTERLEUKIN-8” (VITRISA THERAPEUTICS, INC., published 2021):

The sequences below were run against Interleukin-8 (IL8, CXCL8), C-terminal His-tagged (Homo sapiens, UniProt P10145 SEQ:1-72) (assay: competition; competition TR-FRET; deletion at position 16). Details: tags: C-terminal 6xHis (Sino Biological); ssRNA; 2'-F G, 2'-OMe A/C/U, 5' C6NH2, 3' idT.
Description: Activity of each of these variants were tested using a time resolved competition TR-FRET assay in which the labeled parent Aptamer 3 was competed with increasing concentrations of unlabeled variants for binding to IL8 (FIG. 14). Briefly, 2-fold dilutions of thermally equilibrated aptamers were made in TR-FRET Buffer (50 mM MOPS, pH 7.4, 125 mM NaCl, 5 mM KCl, 50 μM CHAPS, 0.1 mg/mL BSA, 1 mM CaCl₂, and 1 mM MgCl₂). 5 μL of aptamer or control solution was added to 5 μl mix of 10 nM C-terminal His-tagged-IL8, 60 nM ALEXA FLUOR® 647-labeled Aptamer, and 5 nM anti-His-Eu (Perkin Elmer) in a black wall low volume 384 well plate (Greiner). For control, 5 μl of 1000-fold excess of unlabeled parent aptamer or 5 μl TR-FRET buffer alone was added to the mix of ALEXA FLUOR® 647-labeled aptamer, His-IL8, and anti-His-Eu. The plate was covered with a plate seal and subsequently incubated in the dark for 1 hour at room temperature. The plate was read on a Biotek CYTATION™ 5 plate reader. Samples were excited at 330 nm and fluorescent values were collected at 665 nm. Data analysis was performed by subtracting the background value and plotting as percent inhibition, normalized to baseline in the absence of competitor. […]

Sequence | binding signal
UGAUGACGGUAGAUUUGGGUAGAGUGACCGCAUCU | ~5 fold worse than Aptamer 3
